Here are results for 40 molecules from PubChem BioAssay (NCATS).

Results filed as inconclusive are left out. Where a call stands in place of a potency, no number is given. Calls of active or inactive are those of the source. Calls come from the whole dose curve; as a rule, active = well fitted activation curve with a large enough effect; inconclusive = small, poorly fitted or top-dose-only effect; inactive = no such curve, though single readings can be large or run the other way.

The assay deals with Rap guanine nucleotide exchange factor 3 (Homo sapiens) (UniProt O95398). The experiment in a line: Confirmatory qHTS for agonist of cAMP-regulated guanine nucleotide exchange factor 3 (EPAC1) (AID 1645881).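 Note: EPAC1 catalysed release of BODIPY-GDP from Rap1B seen as fluorescence loss; nearly all actives have a fitted effect of over 75% in size.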 The following applies: EPAC1 Rap1B BODIPY-GDP exchange fluorescence; series mostly up to 154 µM. For orientation: Quantitative high-throughput screening tests each substance at several concentrations.
Sequence of Rap guanine nucleotide exchange factor 3 (Homo sapiens) (O95398 whole entry, looked up): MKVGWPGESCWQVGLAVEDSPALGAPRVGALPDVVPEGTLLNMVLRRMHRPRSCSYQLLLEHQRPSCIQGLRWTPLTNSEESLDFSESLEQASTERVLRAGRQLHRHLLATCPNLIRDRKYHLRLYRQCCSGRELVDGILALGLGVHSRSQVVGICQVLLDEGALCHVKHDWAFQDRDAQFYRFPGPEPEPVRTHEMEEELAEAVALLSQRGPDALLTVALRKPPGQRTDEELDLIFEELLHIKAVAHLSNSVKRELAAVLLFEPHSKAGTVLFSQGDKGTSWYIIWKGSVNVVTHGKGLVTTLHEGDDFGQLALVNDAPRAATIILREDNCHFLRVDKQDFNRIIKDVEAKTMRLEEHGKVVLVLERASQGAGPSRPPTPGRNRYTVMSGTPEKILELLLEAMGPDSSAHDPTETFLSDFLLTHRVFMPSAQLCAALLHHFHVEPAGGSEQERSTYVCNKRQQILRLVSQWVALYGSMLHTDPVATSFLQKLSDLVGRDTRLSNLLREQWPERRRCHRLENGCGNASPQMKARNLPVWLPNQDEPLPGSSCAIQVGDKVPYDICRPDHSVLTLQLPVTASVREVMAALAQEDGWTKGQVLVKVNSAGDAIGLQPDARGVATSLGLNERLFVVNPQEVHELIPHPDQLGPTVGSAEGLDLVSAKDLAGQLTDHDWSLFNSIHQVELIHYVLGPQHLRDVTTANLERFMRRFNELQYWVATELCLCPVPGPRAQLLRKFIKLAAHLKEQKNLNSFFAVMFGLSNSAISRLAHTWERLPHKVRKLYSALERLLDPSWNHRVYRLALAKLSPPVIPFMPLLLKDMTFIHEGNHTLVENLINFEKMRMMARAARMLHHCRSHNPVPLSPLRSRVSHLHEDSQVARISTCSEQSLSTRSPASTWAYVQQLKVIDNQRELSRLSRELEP
As for `Cc1ccc(C2CC(c3cccs3)=NN2C(=O)c2ccco2)o1` (stereo not given), the Potency result is “inactive”.
With `CCc1cc(=O)oc2cc(C)cc(OCC(=O)N[C@@H](CSCc3ccccc3)C(=O)O)c12`, the Potency entry was “inactive”.
`C=C1SC(Nc2c(C)cccc2C)=NC12CCCCC2`: the Potency entry was “inactive”.
As for `CCCN(CCC)Cc1cc(=O)oc2cc(OC)ccc12`, the entry is “inactive”.
Next, `COc1ccc(-c2nc(CCNS(=O)(=O)c3ccc4c(c3)OCCO4)cs2)cc1`: “inactive”; `CCOc1ccc(NC(=NCc2ccc3c(c2)OCO3)SC2CC(=O)N(c3ccc(C(=O)O)cc3)C2=O)cc1` (stereo not given): “inactive”; `CCCc1[nH]c2ccc(C#N)cc2c1CCC`: “inactive”.
Next, `O=C(COc1ccc(Cl)cc1Cl)c1ccc[nH]1`: “inactive”.
Turning to `Fc1ccc2cnc(-c3ccccc3)c(-c3ccc(C(F)(F)F)cc3)c2c1`, the Potency entry was “inactive”.
As for `COc1ccccc1/C=C/C=c1\sc2nc(=O)c(Cc3ccccc3)nn2c1=O`, the entry is “inactive”.
As for `CCc1nc2c(OCc3ccc(C(=O)OC)cc3)cccn2c1N(C)C(=O)c1ccc(OC)cc1`, the entry is “inactive”; as for `Cc1ccc(C2CC(c3cccs3)=NN2C(=O)CSc2nc(=O)n3cc(C)ccc3n2)cc1` (stereo not given), “inactive”; as for `O=C(O)c1[nH]c2ccccc2c1C(c1cccc(O)c1)c1c(C(=O)O)[nH]c2ccccc12`, “inactive”.
Next, `CCOc1cnc(-c2c(-c3ccccc3Cl)noc2C)o1`: “inactive”.
On to `O=C(Nc1ccncc1)c1cc2ccccc2cc1O`, for which the Potency result was “inactive”.
Next, `O=C1c2ccccc2C(c2nnnn2Cc2ccccc2)N1CCc1c[nH]c2ccccc12` (stereo not given): “inactive”; `Cc1ccc(C(=O)NNC(=O)c2ccccc2O)cc1S(=O)(=O)N1CCCCC1`: “inactive”; `O=C(N/N=C/c1ccoc1)c1cc(O)cc(O)c1`: “inactive”.
As for `O=C(Cc1ccc(Br)c2ccccc12)N/N=C/c1ccccn1`, the entry is “inactive”.
As for `CCc1ccc(S(=O)(=O)Nc2cc(SCC(=O)O)c(O)c3ccccc23)cc1`, the entry is “inactive”.
Consider `CCC(=C(c1ccc(OC)cc1)c1ccc(OC)cc1)c1cn(CC(O)CN(CCO)CCO)c2ccccc12` (stereo not given), for which the Potency result is “inactive”.
Next, `COC(=O)c1sc(-c2ccc(C(C)(C)C)cc2)cc1NC(=O)CSCC(=O)O`: “inactive”; `COc1ccc(-c2ccc(C(=O)NCC3CC3)c3occc23)c(C)c1`: “inactive”.
On to `Fc1ccc2c(-c3cccc(C(F)(F)F)c3)c(-c3ccccc3)ncc2c1`, for which the Potency entry is “inactive”.
For the molecule `Cc1cccc(OC(=O)Nc2ccc(C(=O)O)c(O)c2)c1`, the Potency result was “inactive”.
As for `CC(C)CNC(=O)C1(C)CCCCCN1Cc1ccccc1-c1ccccc1` (stereo not given), the entry is “inactive”; as for `CC(C)=CCC[C@H](C)C[C@@H]1Cc2[nH][nH]c(=O)c2[C@H](c2ccc(F)cc2)O1`, “inactive”; as for `COc1cccc(N2CCN(CC(=O)NC(=O)NCc3ccco3)CC2)c1`, “inactive”.
Next, `O=C(Nc1nc2ccccc2c(=O)s1)c1ccc(F)cc1Cl`: “inactive”.
As for `CCOc1cc(C)c(-c2onc(C(F)(F)F)c2-c2csc(C)n2)c(O)c1`, the entry is “inactive”.
As to `Cc1ccc2oc(=O)c3cnn(CC(=O)NC4CCC(C)CC4)c3c2c1` (stereo not given), the Potency result is “inactive”.
Next, `O=C(O)c1ccc(COc2ccc3ccccc3c2/C=C2/NC(=O)N(Cc3ccc(F)cc3)C2=O)cc1`: “inactive”.
Next, `O=S(=O)(Nc1nccs1)c1ccc(Nc2nnc(-c3ccccc3)c3ccccc23)cc1`: “inactive”.
`CCOC(=O)C1=C(C)NC(C)=C(C(=O)OCC)C1C(=O)OCC(=O)NCc1ccc(F)cc1`: the Potency entry was “inactive”.
As for `CN(CC(=O)Nc1ccc(F)cc1)C(=O)COc1ccc(C(=O)c2ccccc2)cc1`, the entry is “inactive”.
As for `O=C1[C@H](Cc2ccccc2)NCC=CC[C@@H](c2ccc(Cl)cc2)N1Cc1ccc(Cl)cc1`, the entry is “inactive”.
`CC(c1ccon1)N(C)Cc1cn(C)nc1-c1cccc(Cl)c1` (stereo not given): the Potency entry is “inactive”.
As for `COc1ccccc1N(C)S(=O)(=O)c1ccc(C(=O)NC2CCCCC2)cc1`, the entry is “inactive”; as for `CCCCC[C@H](C)N1C[C@H](COCc2ccccc2)Oc2cc(N3CCC[C@H]3C(N)=O)ccc2S1(=O)=O`, “inactive”.
As for `Cc1cccc(NC(=S)N2CCN(S(=O)(=O)c3cccc(F)c3)CC2)c1`, the entry is “inactive”.
